Results on 2 compounds are retold here after PubChem BioAssay AID911 (National Center for Advancing Translational Sciences (NCATS), 2007).

The list shows a part of the results. Where a call stands in place of a potency, no number is given. Results filed as inconclusive are left out. Active and inactive are the calls of the source. Calls come from the whole dose curve.

The target in the assay is Microtubule-associated protein tau (Homo sapiens) (UniProt P10636). The experiment in a line: Tau ThS binding assay. The following applies: recombinant tau filaments, Thioflavin S fluorescence displacement. An excerpt: NIH Molecular Libraries Screening Centers Network [MLSCN] NIH Chemical Genomics Center [NCGC] MLSCN Grant: 1 X01 MH079825-01 Assay Provider: Jeffrey A. Kuret, Ohio State University NCGC Assay Overview: This assay is a confirmation study for the qHTS Assay for Tau Filament Binding (PubChem AID 596). Tau monomers form filaments in vitro in the presence of arachidonic acid. The dye Thioflavine S (ThS) binds to tau filaments and upon binding, increases in fluorescence several fold. Small molecules that displace ThS binding or prevent filament binding are identified by a reduction in ThS fluorescence.
Chain of Microtubule-associated protein tau (Homo sapiens) (P10636 whole entry, looked up): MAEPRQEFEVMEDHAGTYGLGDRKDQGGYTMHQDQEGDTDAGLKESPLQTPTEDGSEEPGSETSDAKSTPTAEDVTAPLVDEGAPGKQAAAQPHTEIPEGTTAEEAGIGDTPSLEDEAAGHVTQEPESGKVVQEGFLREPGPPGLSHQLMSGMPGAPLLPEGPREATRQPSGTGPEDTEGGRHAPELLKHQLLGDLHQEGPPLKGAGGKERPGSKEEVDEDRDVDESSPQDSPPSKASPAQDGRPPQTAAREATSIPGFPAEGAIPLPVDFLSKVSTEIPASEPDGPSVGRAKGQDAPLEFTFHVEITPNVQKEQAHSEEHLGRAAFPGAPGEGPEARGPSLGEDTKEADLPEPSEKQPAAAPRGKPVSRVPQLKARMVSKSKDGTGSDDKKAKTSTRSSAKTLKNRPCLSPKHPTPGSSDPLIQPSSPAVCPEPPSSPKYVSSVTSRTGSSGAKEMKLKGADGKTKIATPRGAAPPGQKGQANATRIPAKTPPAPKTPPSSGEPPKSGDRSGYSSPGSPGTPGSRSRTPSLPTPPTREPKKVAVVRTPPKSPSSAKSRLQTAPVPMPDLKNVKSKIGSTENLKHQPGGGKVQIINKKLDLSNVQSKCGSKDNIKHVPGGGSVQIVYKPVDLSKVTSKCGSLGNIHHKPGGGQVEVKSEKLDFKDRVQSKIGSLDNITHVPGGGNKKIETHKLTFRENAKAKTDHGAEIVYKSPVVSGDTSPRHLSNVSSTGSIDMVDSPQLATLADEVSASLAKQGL
NCGC Assay Protocol Summary The assay was performed in 96-well round bottom opaque plates (VWR, West Chester, PA) in 100 uL final volume. Recombinant His6-htau40 was diluted to 5 uM in assembly buffer (10 mM HEPES, pH 7.4, 100 mM NaCl, 5 mM dithiothreitol) containing 50 uM arachidonic acid inducer. ThS probe was then added to a final concentration of 10 uM with test compounds assayed at nine 3-fold dilutions beginning at 10 uM final concentration. Each compound was tested at least twice in separate assays. Controls without protein or without compound were included on each plate. […] Fluorescence (ex = 440 nm; em = 485 nm) was measured after brief shaking (10 s) in a FlexStation plate reader (Molecular Devices, Sunnyvale, CA) operated at sensitivity 10, automatic PMT. […]
Regarding `Oc1ccc(O)c2c(O)cccc12`, the Potency was 4.97 µM (active). Consider `O=C(CCCCn1c(=O)[nH]c2ccccc2c1=O)NCc1ccc2c(c1)OCO2`, for which the outcome was inactive.
